Each structure is given as a SMILES string. Values without a mark were called inactive. The rule behind the calls is not given here.

The target in this test is fMet-Leu-Phe receptor (Homo sapiens) (UniProt P21462). As to the kind of experiment: human FPR1 ligand displacement single-point test – cell-based, single concentration, selectivity assay for FPRL1 ligand SAR project, SAR follow-up (AID 763). To be noted: FPR1-expressing cells, fluorescent ligand binding inhibition, active compounds read high; at 5.4 µM unless noted.
fMet-Leu-Phe receptor (Homo sapiens), sequence (P21462 whole entry, looked up): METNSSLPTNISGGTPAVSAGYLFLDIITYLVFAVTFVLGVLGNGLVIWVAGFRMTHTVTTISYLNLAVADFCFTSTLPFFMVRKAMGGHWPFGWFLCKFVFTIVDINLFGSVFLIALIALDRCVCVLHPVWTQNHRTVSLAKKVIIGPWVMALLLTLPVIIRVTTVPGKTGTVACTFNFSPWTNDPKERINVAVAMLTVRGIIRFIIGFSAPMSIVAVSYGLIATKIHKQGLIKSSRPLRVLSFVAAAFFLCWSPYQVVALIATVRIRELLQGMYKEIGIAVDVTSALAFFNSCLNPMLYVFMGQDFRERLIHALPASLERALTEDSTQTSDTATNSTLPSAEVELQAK

Regarding `CCOC(=O)N1CCN(c2nc(-c3ccc(OC)cc3)cc(C(F)(F)F)n2)CC1`, the inhibition (usually the change of the read-out against control, counted positive when it falls) was -5.3%.
As to `O=C(O)CCC(=O)N1CCN(c2nc(-c3ccccc3Cl)c3cc(Br)ccc3n2)CC1`, the inhibition is 2.5% [at 4.4 µM].
`CC(C)(C)OC(=O)N1CCN(c2nc(-c3ccccc3)c3ccccc3n2)CC1`: the inhibition is -1.7% [at 5.7 µM].
For `COc1cccc(-c2cc(C(F)(F)F)nc(N3CCN(c4ccc(F)cc4)CC3)n2)c1`, the inhibition was 1.7% [at 5.1 µM].
`Cc1ccc(-c2cc(C(F)F)nc(N3CCN(Cc4ccccc4)CC3)n2)cc1`: the inhibition is -7.2% [at 5.6 µM].
In the case of `COc1ccc(-c2cn3cccnc3n2)cc1NC(=O)Cc1cccc(C)c1` it was 4.7% [at 6 µM].
As to `CCOC(=O)N1CCN(c2nc(-c3ccc(Cl)cc3)cc(C(F)(F)F)n2)CC1`, the inhibition is -2.8%.
Consider `O=C(N1CCN(c2nc(-c3ccccc3)c3ccccc3n2)CC1)C(F)(F)F`, for which the inhibition is 5.9% [at 5.8 µM].
Consider `COc1ccc(-c2cn3cccnc3n2)cc1NC(=O)c1cccc(C(F)(F)F)c1`, for which the inhibition is -2%.
Turning to `CCCC(CCC)C(=O)Nc1cc(-c2cn3cccnc3n2)ccc1OC`, the inhibition was -2% [at 6.1 µM].
Take `Fc1ccc(-c2cc(C(F)(F)F)nc(N3CCN(c4cccc(Cl)c4)CC3)n2)cc1`: the inhibition is 5.6% [at 5.1 µM].
With `Cc1ccc2nc(N3CCN(c4ccccc4)CC3)nc(-c3ccccc3)c2c1`, the inhibition is 0.6% [at 5.8 µM].
As for `O=C(c1cccc(F)c1)N1CCN(c2nc(-c3cccs3)cc(C(F)(F)F)n2)CC1`, the figure is 1.1% [at 5.1 µM].
As for `Clc1ccc2nc(N3CCN(c4ccccc4)CC3)nc(-c3ccccc3)c2c1`, the figure is 1.7% [at 5.5 µM]; as for `CCOC(=O)N1CCN(c2nc(-c3ccc(C)cc3)cc(C(F)F)n2)CC1`, 1.5% [at 5.9 µM].
As to `CCOC(=O)N1CCN(c2nc(-c3ccccc3Cl)c3cc(Br)ccc3n2)CC1`, the inhibition was 1.8% [at 4.7 µM].
`O=C(O)/C=C/C(=O)N1CCN(c2nc(-c3ccccc3)c3ccccc3n2)CC1`: the inhibition was 2.4% [at 5.7 µM].
Regarding `Fc1ccc(-c2cc(C(F)(F)F)nc(N3CCN(c4ccc(F)cc4)CC3)n2)cc1`, the inhibition is -2% [at 5.3 µM].
`COc1ccccc1-c1cc(C(F)(F)F)nc(N2CCN(C(c3ccccc3)c3ccccc3)CC2)n1`: the inhibition is 6.5% [at 4.4 µM].
For `COc1ccc(-c2cn3cccnc3n2)cc1NC(=O)c1c(-c2ccccc2Cl)noc1C`, the inhibition is 2.7% [at 4.8 µM].
Take `COc1ccc(-c2cc(C(F)(F)F)nc(N3CCN(C)CC3)n2)cc1`: the inhibition is 2.1% [at 6.3 µM].
Consider `CCCCOc1ccc(C(=O)Nc2cc(-c3cn4cccnc4n3)ccc2OC)cc1`, for which the inhibition is 2.6% [at 5.3 µM].
On to `COc1ccc(-c2cc(C(F)(F)F)nc(N3CCN(Cc4ccccc4)CC3)n2)cc1`, for which the inhibition was -2.6% [at 5.2 µM].
For `COc1ccc(-c2cn3cccnc3n2)cc1NC(=O)c1ccc(Br)o1`, the inhibition is 0.9%.
Consider `COc1ccc(-c2cn3cccnc3n2)cc1NC(=O)c1ccccc1`, for which the inhibition is -4.9% [at 6.5 µM].
As for `Clc1cccc(-c2nc(N3CCN(Cc4ccccc4)CC3)nc3c2COc2ccccc2-3)c1`, the figure is 5.3% [at 4.7 µM].
For the compound `COc1ccccc1-c1cc(C(F)(F)F)nc(N2CCN(c3ccc(F)cc3)CC2)n1`, the inhibition was -2.5% [at 5.1 µM].
As for `COc1ccc(-c2cn3cccnc3n2)cc1NC(=O)c1ccc(C(F)(F)F)cc1`, the inhibition is 3.7%.
As for `O=C(c1ccccc1Cl)N1CCN(c2nc(-c3ccccc3)c3cc(Cl)ccc3n2)CC1`, the figure is -3.1% [at 4.8 µM]; as for `O=C(O)CCC(=O)N1CCN(c2nc(-c3ccccc3)c3cc([N+](=O)[O-])ccc3n2)CC1`, -0.6% [at 5.1 µM].
`COc1ccc(-c2cn3cccnc3n2)cc1NC(=O)CSCc1ccccc1`: the inhibition was -0.7% [at 5.5 µM].
As to `O=C(O)C1CC=CCC1C(=O)N1CCN(c2nc(-c3ccccc3Cl)c3cc(Br)ccc3n2)CC1` (stereo not drawn), the inhibition is 5.3% [at 4 µM].
As for `COc1ccc(-c2cn3cccnc3n2)cc1NC(=O)c1ccccc1OC`, the figure is 3.8% [at 5.9 µM].
